Here are results for 97 compounds from PubChem BioAssay AID2013 (Sanford-Burnham Center for Chemical Genomics, 2009).

Among all 290,000 compounds or so, about 370 (0.13%) were called active. Shown is part of a subset that was picked to be rich in actives. Entries with a potency or affinity are not part of this list. Unmarked numbers belong to inactive results.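 Rule for the calls: active = spots per cell inhibited over 60%, with over 100 cells counted and total cytoplasm intensity under 500,000; inconclusive = wells with under 100 cells, flagged as likely toxic; inactive = the rest.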

For this test, the target named is G-protein coupled receptor 55 (Homo sapiens) (UniProt Q9Y2T6). As to the kind of experiment: GPR55 antagonists blocking LPI-driven arrestin recruitment, primary screen, imaging, U2OS, beta-arrestin-GFP, LPI agonist (AID 2013).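 Note: U2OS cells stably carrying GPR55 and arrestin-GFP stimulated by 5 µM LPI near EC80; imaged beta-arrestin-GFP aggregate spots per cell after agonist stimulation; plate controls were LPI-stimulated DMSO wells for no effect and DMSO wells without LPI for full effect.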 The note with it: U2OS GPR55 beta-arrestin-GFP translocation imaging, LPI antagonism; at 10 µM; stronger effect = higher value. (In general: Arrestin recruitment assays detect the binding of arrestin to an activated receptor.)
Chain of G-protein coupled receptor 55 (Homo sapiens) (Q9Y2T6 whole entry, looked up): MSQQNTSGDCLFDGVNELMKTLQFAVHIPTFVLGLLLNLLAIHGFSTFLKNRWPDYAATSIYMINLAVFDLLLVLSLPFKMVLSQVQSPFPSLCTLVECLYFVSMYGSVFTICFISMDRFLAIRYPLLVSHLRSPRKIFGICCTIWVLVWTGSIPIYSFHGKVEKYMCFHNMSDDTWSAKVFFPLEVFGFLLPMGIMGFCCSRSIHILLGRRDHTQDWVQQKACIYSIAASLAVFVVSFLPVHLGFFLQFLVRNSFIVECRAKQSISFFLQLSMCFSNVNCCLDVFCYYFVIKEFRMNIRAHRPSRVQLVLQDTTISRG
In the case of `CC1=CC(c2ccc(Cl)cc2)n2nc(NC(=O)c3ccccc3)nc2N1` (configuration not stated), the inhibition (usually the drop in the measured response relative to a control, in per cent) was 5.1%.

On to `Fc1ccc(Nc2nc(NCc3ccco3)c3ccccc3n2)cc1`, for which the inhibition is 60.1%. In the case of `O=c1c2ccccc2nc(-c2ccccc2)n1CCCN1CCOCC1` it was -6.4%. As to `NS(=O)(=O)c1ccc(NC(=S)Nc2ccc(C(=O)N3CCCCC3)cc2)cc1`, the inhibition was 0.7%. As for `CN(C(=O)c1ccc(OC2CCN(Cc3ccccn3)CC2)cc1)C1CCCCC1`, the inhibition was -18.7%. Turning to `CCOc1ccccc1CNS(=O)(=O)c1ccc(-c2cnc(C3CC3)o2)cc1`, the inhibition is 99.5%.

Regarding `Clc1nc(CN2CCCCC2)nc2sc3c(c12)CCC3`, the inhibition is 5.2%. In the case of `CCOc1ccccc1NC(=O)NCc1ccco1` it was 11.3%; in that of `Cc1c(N=Cc2c(O)n(C)c(=O)c3ccccc23)c(=O)n(-c2ccccc2)n1C`, 1.5%; in that of `CC(C)NC(=O)CN(CCc1ccccc1)S(C)(=O)=O`, 18.2%. Next, `C=CCN1C=CC(=CC=C(C#N)C#N)C=C1`: 67.9% (active); `COc1ccc(C2c3c(ncn(Cc4ccco4)c3=N)Oc3ccc4ccccc4c32)cc1` (configuration not stated): 27.8%; `CCCCCCSc1nc(O)c(C2OC(=O)c3c2ccc(OC)c3OC)c(=O)n1CC` (configuration not stated): 2.6%. In the case of `N#CC(C#N)=C1C=C2C=C(N3CCCCC3)CCC2CC1` (configuration not stated) it was 3.1%; in that of `O=C(Nc1ccccc1)c1ccccc1Oc1ccc(C(F)(F)F)cc1[N+](=O)[O-]`, 5.3%; in that of `COC(=O)CSc1nc(NCC(C)C)nc(N2CCOCC2)n1`, -2.9%.

`CC(NC(=O)C12CC3CC(CC(C3)C1)C2)c1ccc2c(c1)OCCO2` (configuration not stated): the inhibition is 3%. With `CCC(C)(C)n1nnnc1C(c1cccc(C#N)c1)N1CCN(c2cc(C)ccc2C)CC1` (configuration not stated), the inhibition was 2.5%. For `O=C(Nc1ccc(F)cc1F)c1c(C(F)(F)F)ccnc1Oc1cccc(C(F)(F)F)c1`, the inhibition was 6.9%.

Take `CCCN1C(=O)/C(=C/C=C2\N(CC)c3ccccc3C2(C)C)SC1=S`: the inhibition was -9%.

For `COc1ccc2[nH]c(=O)c(COC(=O)c3ccco3)cc2c1`, the inhibition was -0.6%.

For `O=C(CC12CC3CC(CC(C3)C1)C2)NC(Cc1ccccc1)C(=O)O` (configuration not stated), the inhibition was 10.7%. In the case of `CCCCC1(CC(=O)OC)C(=O)N(c2ccccc2)N(c2ccccc2)C1=O` it was -3.2%; in that of `COc1cccc(NC(=O)CN(C)CC(=O)Nc2cccc(C(F)(F)F)c2)c1`, -8.3%; in that of `S=C1Cc2ccccc2N1`, -4.5%. For the compound `CC(=O)Nc1nc(-c2ccc(Cl)cc2)ns1`, the inhibition is 9.6%. In the case of `O=C1/C(=C/c2ccc([N+](=O)[O-])cc2)C=C(c2ccccc2)N1c1ccccc1` it was 25.9%. In the case of `CCN(Cc1ccccc1)C(=O)CCCOc1ccccc1` it was -2%; in that of `CC(=O)C1=C(C)NC(SCC(=O)c2ccc(C)cc2)=C(C#N)C1c1ccco1` (configuration not stated), 82.9% (active); in that of `CCn1c(SCC(=O)Nc2ccc(OC)cc2)nnc1-c1ccco1`, 2.2%. `COc1ccccc1CNC(=O)CSc1nc2ccccc2c(=O)n1CCCN1CCOCC1`: the inhibition was 1.4%. In the case of `CN(CC(=O)NCc1ccccc1F)S(=O)(=O)c1ccc(Cl)cc1`, the inhibition is 3.3%. In the case of `CCOC(=O)c1c(CN2CCOCC2)n(-c2ccccc2)c2cc(Br)c(OC)cc12` it was 23.1%; in that of `CC(C)NC(=S)NN(c1ccccc1)c1ccccc1`, 11.8%. On to `COc1ccc(C(=O)N2N=C(c3cccs3)CC2c2ccccc2O)cc1` (configuration not stated), for which the inhibition was 54.1%. In the case of `COc1ccc(S(=O)(=O)n2nc(-c3cc(OC)c(OC)c(OC)c3)cc2N)cc1OC` it was -6.7%; in that of `CC(Nc1c([N+](=O)[O-])c(=O)oc2ccccc12)c1ccccc1` (configuration not stated), 10.5%; in that of `CCOc1ccc(NCc2cc3c(C(C)(C)C)nn(-c4ccccc4)c3[nH]c2=O)cc1`, 19.3%.

Take `O=C1CSC(c2ccc(Cl)cc2Cl)N1c1ccccn1` (configuration not stated): the inhibition is 22.4%. Next, `CN1C2CCC1/C(=C\c1ccccc1Cl)C(=O)/C2=C\c1ccccc1Cl`: -4.7%. Next, `Cc1ccc(Nc2cc(C)nc(NCc3ccccc3)n2)cc1`: 26.1%; `Cc1ccc(N/N=C(\C#N)C(=N)N2CCOCC2)cc1`: 86.4% (active).

Regarding `FC(F)(F)c1cccc(Cc2noc(CN3CCC(c4ccncc4)CC3)n2)c1`, the inhibition was 5.1%. For the compound `CCCCC(NC(C)=O)c1nc2ccccc2n1CCCC` (configuration not stated), the inhibition was 7.3%. With `O=C(NC1CCCCC1)Sc1ccc(Cl)cc1`, the inhibition was -6%. In the case of `Cc1nc([N+](=O)[O-])cn1CC(=O)Nc1ccc(F)c(Cl)c1` it was 1.9%; in that of `CC(C(=O)NCc1cccs1)N1C(=O)c2ccccc2C1=O` (configuration not stated), 17.5%.

`COc1ccc(C2c3ccc(O)cc3Oc3ncn(Cc4ccco4)c(=N)c32)cc1OC` (configuration not stated): the inhibition is 33%. In the case of `COc1ccc(C2c3c(oc4ccc(C)cc4c3=O)C(=O)N2c2cc(C)ccn2)cc1OC` (configuration not stated) it was 86.9% (active); in that of `O=C(c1csc2ccccc12)n1cccn1`, -12.1%; in that of `COc1ccc(C(=O)C2CCCN(C(=O)c3noc4c3CCCC4)C2)c(C)c1` (configuration not stated), 15.3%. In the case of `Cc1ccc(CC(=O)N2CCN(c3ccccn3)CC2)cc1` it was 1.5%; in that of `CCCCNC(=O)C(Sc1ccccc1)c1ccccc1` (configuration not stated), -9.3%. Next, `CC(C)CC(=O)Nc1ccccc1Oc1ccccc1`: -0.5%. In the case of `CC(C)n1cnc2c(Nc3ccc(C(=O)O)cc3)nc(Cl)nc21`, the inhibition was 8.9%. With `CC(=O)c1ccc(NC(=O)CCc2c(C)nn(-c3ccc(N4CCOCC4)nn3)c2C)cc1`, the inhibition is 4.4%. For the compound `COc1ccccc1NC(=O)CN1CCN(C2c3ccccc3-c3ccccc32)CC1`, the inhibition was 59.8%. For the compound `CN(C)c1nccc(N(Cc2ccccc2)Cc2ccccc2)c1C#N`, the inhibition was 49.1%. Next, `O=C1NC(c2ccccc2)=NC1(Nc1ccccn1)C(F)(F)F` (configuration not stated): 13.1%; `CSc1c(CC(=O)Nc2ccccc2)n(C)c2ccccc12`: -1%; `COc1ccc(N2CCN(CC(=O)NCc3ccc(Cl)cc3)CC2)cc1`: -5.1%. In the case of `C=CCN(C(=O)CNC(=O)c1ccco1)C(C(=O)NC1CCCCC1)c1ccc(F)cc1` (configuration not stated), the inhibition was 73.3% (active). `CC(NC(=O)Cn1nnc(-c2ccncc2)n1)c1ccccc1` (configuration not stated): the inhibition is -4.9%. Next, `Clc1nc(CN2CCCCC2)nc2sc3c(c12)CCCC3`: 61.4% (active); `C=CCn1c(O)c(C2=c3ccccc3=NC2=O)sc1=Nc1ccc(O)cc1`: 5.2%. Turning to `O=S(=O)(Nc1ccc(Cc2ccncc2)cc1)c1ccc(Cl)cc1`, the inhibition was -2.3%.

On to `N=c1c2c(-c3ccccc3)c(-c3ccccc3)n(Cc3ccco3)c2ncn1CCCn1ccnc1`, for which the inhibition was 24.2%. In the case of `COc1ccc(-c2nc(-c3cccc(C)c3)nc(Cl)c2C#N)cc1` it was 5.9%; in that of `CC(Nc1c([N+](=O)[O-])c(=O)oc2ccccc12)C(Cl)c1ccccc1` (configuration not stated), 22%; in that of `CC(=O)N1CCN(c2nc(C)nc3sc4c(c23)CCC(C)C4)CC1` (configuration not stated), 22.1%.

As for `COC(=O)c1cc(NC(=O)Cc2ccc(OC)c(OC)c2)cc(C(=O)OC)c1`, the inhibition was 11%. Next, `COc1cc(Br)c(-c2sc(Nc3ccccc3)n[n+]2-c2ccccc2)cc1OC`: 40.4%. In the case of `Cc1c(CCOC(=O)CC23CC4CC(CC(C4)C2)C3)sc[n+]1CC(=O)c1ccc(Br)cc1` it was 58.4%; in that of `N=C1C(c2nc(-c3ccc(Cl)cc3)cs2)=C(O)CN1CCCN1CCOCC1`, 14.9%. Next, `O=C(N/N=C/c1ccoc1)c1ccccc1O`: -2.7%. For the compound `NC(=O)[C@@H]1CCOc2c(F)cc([N+](=O)[O-])cc2C(=O)N[C@@H](CO)C(=O)NCC(=O)N1`, the inhibition was 1.8%. In the case of `COc1cc(C2c3c(oc4cc(C)c(C)cc4c3=O)C(=O)N2c2cc(C)ccn2)ccc1O` (configuration not stated) it was 2.8%; in that of `CC(C)CCNC(=O)CN(Cc1ccc(F)cc1)C(=O)CCC(=O)Nc1ccccn1`, 4.6%. As for `Cc1nc2ccccc2n1CC(O)Cn1c(C(F)(F)F)nc2ccccc21` (configuration not stated), the inhibition was 6.6%. In the case of `O=S(=O)(NCC1CCN(c2ccc(S(=O)(=O)N3CCOCC3)cc2)CC1)c1ccccc1` it was 0.7%; in that of `CC(=O)Nc1ccc(Nc2nc(C(F)(F)F)nc3c2nnn3Cc2ccccc2Cl)cc1`, -4.9%; in that of `Cc1nc(SCC(=O)c2cc3ccccc3oc2=O)c(C#N)c(-c2ccccc2)c1C(=O)Nc1ccccc1`, 3.8%. In the case of `O=C(/C=C/c1ccc(S(=O)(=O)N2CCOCC2)cc1)N1CCN(c2ccccc2)CC1` it was -10.2%; in that of `CCOC(=O)c1nc(Nc2ccccc2)c2ccccc2n1`, -3.5%. In the case of `Cc1nc(-c2ccc(Cl)cc2)sc1C1(C)CC(c2cccc(Cl)c2)=NO1` (configuration not stated) it was 2.4%; in that of `CC(=O)NC1=NC(=O)/C(=C/c2cc(C)n(-c3cccc(C(=O)O)c3)c2C)S1`, -3.4%. As to `COc1cccc(NC(=O)COC(=O)CC(NC(N)=O)c2ccc(Cl)cc2)c1` (configuration not stated), the inhibition is -13.8%. In the case of `COc1ccc(NC(=O)CN(C)C(=O)C(C)Sc2ccccc2)cc1` (configuration not stated) it was 8.3%; in that of `O=C(COC(=O)C1CC2C=CC1C2)Nc1cccc(S(=O)(=O)N2CCCCC2)c1` (configuration not stated), -15.5%. Next, `COCCNC(=O)c1cc2c(s1)-c1ccc(Cl)cc1SC2`: -8.6%; `Cc1[nH]n(C(N)=S)c(=O)c1N=Nc1ccccc1C(F)(F)F`: 7.7%. With `Cc1[nH]c2ccccc2c1C(=O)C(=O)N1CCN(C)CC1`, the inhibition is 8.2%. Next, `CCn1ncc(C(=O)Nc2cccc(Cl)c2)c1C`: 3.9%. Next, `CNC(=O)c1ncoc1-c1ccc(Cl)cc1`: 12.3%; `O=C(COC(=O)C1CC2C=CC1C2)Nc1cccc(S(=O)(=O)N2CCOCC2)c1` (configuration not stated): -10.4%. In the case of `N#CC(c1ccccn1)c1ncc(C(F)(F)F)cc1Cl` (configuration not stated) it was 3.6%.

`COc1ccc(-c2c(-c3ccc(O)cc3O)n[nH]c2C)cc1OC`: the inhibition is 7%.
